We go through 27 compounds from article PMC5540273 (PLoS ONE, 2017).

Structures are written as SMILES.
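Also: KINOMEscan kinase panel screen.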

For this assay, the system named is T1, YES.
T1 construct: gene YES1
The following applies: concentration: 1 μM,replicates: in singlicate; n = 1.
`CC(C)N1C(=O)Cc2cc(Nc3ncc(C(F)(F)F)c(NCc4cccc(S(C)(=O)=O)c4)n3)ccc21`: the “%Inh” value amounted to 9%.

For `CN(C)CC(O)COc1ccc(Nc2nccc(-c3cnn4nc(N5CCOCC5)ccc34)n2)cc1` (stereo not drawn) [GW767488], the “%Inh” value turned out to be 0%. `Cl.Cl.Nc1nc(-c2ccc3c(N)n[nH]c3c2)cc(N2CCCC(NC(=O)c3ccccc3)C2)n1` (stereo not drawn) [GSK2286775]: the “%Inh” value is given as 14%. `Cc1cc2cn[nH]c2cc1-c1cccc2c(N)c(C(N)=O)nnc12`: the “%Inh” value is recorded as 0%. Regarding `CN(C)CCOc1ccc(-c2cc(-c3c[nH]nc3-c3ccccn3)ccn2)cc1` [GW835314], the “%Inh” value came out at 55%.

For `COc1ccc(C[C@@H](CN)NC(=O)c2cc(Br)c(-c3ccnc4[nH]ccc34)s2)cc1.Cl.Cl` [GSK1389063], the “%Inh” value came to 22%. Regarding `CNC(=O)c1ccccc1Sc1ccc2c(/C=C/c3ccccn3)n[nH]c2c1`, the “%Inh” value is on record as 0%. With `CCn1c(-c2nonc2N)nc2c(C#CC(C)(C)O)nc(OCCN)cc21.Cl.Cl` [GSK902056], the “%Inh” value is 19%. For `Cc1ccc(-n2nc(C(C)(C)C)cc2NC(=O)Nc2ccc(OCCN3CCOCC3)c3ccccc23)cc1` [GW839464], the “%Inh” value was determined as 32%. As to `Nc1nc(Nc2ccccc2)cc(-c2ccc3c(N)n[nH]c3c2)n1` [GSK2225749], the “%Inh” value is 0%. `CCN(CC)CCCCNc1ncc2cc(-c3c(Cl)cccc3Cl)c(NC(=O)NC(C)(C)C)nc2n1`: the “%Inh” value was determined as 94.6%. Then `C[C@@H]1CCN(C(=O)CC#N)C[C@@H]1N(C)c1ncnc2[nH]ccc12`, with 0%; and `O=C(NCCNc1ccnc(NCc2ccc(F)cc2)n1)c1cc2ccccc2s1` [GSK1379944], with 11%. `C[C@H]1Oc2cc(cnc2N)-c2c(nn(C)c2C#N)CN(C)C(=O)c2ccc(F)cc21`: the “%Inh” value turned out to be 2%. In the case of `Cl.Cl.NC[C@H](Cc1ccc(C(F)(F)F)cc1)NC(=O)c1cc(Br)c(-c2ccnc3[nH]ccc23)s1` [GSK1487252], the “%Inh” value worked out at 19%. Then `Cc1ccc2c(-c3ccncc3)c(-c3ccc(F)cc3)nn2c1.Cl` [GW461484], with 0%; and `NC(=O)c1cc(-c2ccccc2)cc2c(C3CCNCC3)c[nH]c12` [GSK301362], with 24%.

For `CC(C)Nc1cc(-c2ccc3c(N)n[nH]c3c2)nc(N)n1` [GSK2221681], the “%Inh” value came out at 4%. `O=C(NCCCN1CCOC1=O)c1cnc(NCc2cc(Cl)ccc2Cl)nc1NC1CCCC1`: the “%Inh” value is 31%. With `Cl.Cl.NC[C@H](CC1CCCCC1)NC(=O)c1cc(Br)c(-c2ccnc3[nH]ccc23)s1` [GSK1581427], the “%Inh” value amounted to 1%.

Consider `CCN(CC)CCOc1ccc(Nc2ncc3cc(-c4c(Cl)cccc4Cl)c(=O)n(C)c3n2)cc1` [SB-601273], for which the “%Inh” value is recorded as 100%.

`C[C@@H](Oc1cc(-c2cnn(C3CCNCC3)c2)cnc1N)c1c(Cl)ccc(F)c1Cl`: the “%Inh” value worked out at 17%.

For `C=CC(=O)Nc1cc2c(Nc3ccc(F)c(Cl)c3)ncnc2cc1OCCCN1CCOCC1` [GW781483], the “%Inh” value is listed as 15%. For `Cl.Oc1cc(-c2nc(-c3ccccc3)[nH]c2-c2ccncc2)ccc1Cl` [SB-386023], the “%Inh” value is 31%.

Take `Cc1n[nH]c2ccc(-c3cc(OC[C@@H](N)Cc4ccccc4)cnc3-c3ccoc3)cc12.O=C(O)C(F)(F)F.O=C(O)C(F)(F)F` [GSK507358]: the “%Inh” value stood at 22%. Then `Cc1occc1-c1nc(N)c(OC[C@@H](N)Cc2c[nH]c3ccccc23)cc1-c1cc2c(C)n[nH]c2cn1` [GSK1660450], with 40%. With `Cc1cc(C(=O)Nc2ccc(Oc3ccc4nc(NC(=O)C5CC5)cn4n3)cc2)nn1-c1ccccc1`, the “%Inh” value is 25%.
